Each structure is given as a SMILES string. “And” between values parts separate entries of the source, which are not always exact repeats. Identical values can stand only once. Out of some 220,000 compounds screened, about 2,000 (0.91%) were called active. Roughly 2% stayed inconclusive and do not appear here. These entries were drawn from the full list. Measured potencies and affinities stand elsewhere. Values without a mark were called inactive. No stated cut-off is given here; in the data, inconclusive means inhibition above about 80% without an active follow-up result; inactive means below that; test concentration not stated here.

This test in a line: M. tuberculosis H37Rv growth inhibitors, H37Rv strain (AID 1626).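 Further: bacteria incubated seven days before Alamar blue readout; 0% = bacteria only wells and 100% = bacteria with antibiotic wells.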 To be noted: active compounds read high, concentration not given here.
On to `Cc1ccccc1CNC(=O)CCc1ccccc1`, for which the inhibition is -2.14%.
Next, `CCc1ccc(Oc2ncnc(N)c2[N+](=O)[O-])cc1`: -1.27%; `NC(=O)c1cc2n(n1)C(C(F)(F)F)CC(c1ccco1)N2` (stereo not given): -17%.
Consider `Cc1ccc2nc3c(nc2c1)-c1ccccc1C3=O`, for which the inhibition was -8.47%.
In the case of `Cc1ccc2nc(-c3ccccc3)c(-c3ccccc3)nc2c1` it was 1.48%; in that of `O=C(CN1CCN(S(=O)(=O)c2ccccc2)CC1)Nc1ccc2c(c1)OCO2`, -8.01%; in that of `Nc1ncccc1OCc1cccc(C(F)(F)F)c1`, 16.6%.
As to `COc1ccc2nc(C(F)(F)Cl)c(C#N)c(N)c2c1`, the inhibition was -0.68%.
Regarding `O=C(O)c1ccc(/C=C/c2ccc3cccc(O)c3n2)cc1`, the inhibition is 74.2%.
On to `COc1ccc(C(=O)N/N=C/c2ccc3cccc(O)c3n2)cc1`, for which the inhibition was 64.5%.
Next, `O/N=C/c1ccc2cccc(O)c2n1`: 3.62%; `O=C(Cc1ccccc1)N/N=C/c1ccc2cccc(O)c2n1`: 22.8%.
For `COc1cc2c(cc1NC(=O)C(C)Sc1ccc(C)cc1)oc1ccccc12` (stereo not given), the inhibition is 9.39%.
As for `CCOC(=O)CON1C(=O)C(=O)N(OCC(=O)OCC)[C@H]2CCCC[C@H]21`, the inhibition is 2.73%.
In the case of `COc1ccc(-c2[nH]ncc2CN2CCSCC2)c(OC)c1`, the inhibition is -1.11%.
Next, `COc1ccc(-n2c(SCC(=O)Nc3ccccc3)nc3c(c2=O)SCC3)cc1`: 6.14%.
For `CCCC(CCC)C(=O)Nc1ccncc1`, the inhibition is -10.4%.
For the molecule `CCCCCCOc1ccc(/C(N)=N/O)cc1`, the inhibition was 5.99%.
In the case of `C=CCC(=O)OCCCCCCOc1ccc(C(=O)O)cc1` it was -13.9%; in that of `CC1(C)Cc2c(c(=S)nc(-c3ccccc3)n2CCO)CO1`, 7.44%.
Consider `O=C(O)Cc1sc(NCc2ccco2)nc1-c1ccccc1`, for which the inhibition is 8.81%.
In the case of `O=C(Nc1ccc(S(=O)(=O)Nc2nccs2)cc1)C1CC(=O)N(c2ccccc2)C1` (stereo not given) it was -6.74%.
Next, `COc1ccc(Br)cc1/C=N/NC(=O)c1ccco1`: -2.04%.
Next, `Cc1ccc(CNC(=O)C(=O)Nc2nccs2)cc1`: 10.4%.
Consider `O=C(NCc1ccc(Cl)cc1)C(=O)Nc1nccs1`, for which the inhibition was 1.96%.
In the case of `O=C(/C=C/c1cccnc1)c1ccc(NC(=O)c2cccc(Br)c2)cc1` it was 8.79%; in that of `CC(/C=C\c1cccnc1)=C/C(=O)O`, 1.6% and 0.21%; in that of `O=C(/C=C/c1ccccc1)NC(=O)c1ccccc1O`, -10.8%.
Take `O=C(O)/C=C/c1cccnc1`: the inhibition is -0.59%.
Consider `O=C(O)CCC(=O)/C=C/c1ccccc1`, for which the inhibition was -6.33%.
Next, `CC(/C=C\c1ccccc1)=C/C(=O)O`: 2.72%; `O=C(/C=C/c1ccc(Br)cc1)NC(=O)c1ccccc1O`: 5.02%.
As for `Cc1cccc(NC(=O)c2cccnc2)c1`, the inhibition was 1.57%.
On to `CCC/C=N/NC(=O)c1cc(Br)ccc1O`, for which the inhibition was -8.13%.
For `COc1cccc(-c2nc(N3CCN(c4ccccc4)CC3)c3ccccc3n2)c1O`, the inhibition was -0.61%.
Take `CN1C=CC=C/C1=C1\SC(=S)N(CC(=O)O)C1=O`: the inhibition was -3.47%.
Consider `Cc1cccc(Cc2nnc(CCC(=O)NCc3ccncc3C)o2)c1`, for which the inhibition was -3.05%.
Next, `O=C(C1=NN[C@@H]2C(=O)N(c3cccc(C(F)(F)F)c3)C(=O)[C@H]12)c1cnccn1`: -13.3%.
Next, `S=C1NC(c2cccs2)=CC(c2ccc(Br)cc2)N1` (stereo not given): 12.7%; `COc1ccc(CC(=O)OCC(=O)Nc2cccc(Cl)c2)cc1`: -0.87%.
In the case of `CC(C)(CN1CCCCC1)NS(=O)(=O)c1ccc(Cl)cc1` it was 3.88%; in that of `CN(C)/C=C(\C#N)C(=O)Nc1ccc(F)cc1`, -3.02%; in that of `O=C(COC(=O)CNC(=O)c1cccc([N+](=O)[O-])c1)Nc1cccc(S(=O)(=O)N2CCCC2)c1`, -1.39%.
For the molecule `C#CCOCCOCCOCCNc1nc(N2CCN(C(=O)C([C@@H](C)CC)n3cc(C(N)CO)nn3)CC2)nc(N2CCN(C(=O)C([C@@H](C)CC)n3cc(C(N)COC(=O)C(F)(F)F)nn3)CC2)n1` (stereo not given in full), the inhibition was -11.1%.
For `CCOC(=O)NC(=O)c1cn(Nc2ncc(Cl)cc2C(F)(F)F)c(=O)[nH]c1=O`, the inhibition is -8.73%.
Next, `CCOC(=O)Cn1c2c(c(=N)c3c1CCC3)CCCC2`: -4.08%; `CCOC(=O)N1CCC(NC(=O)Cn2c3c(c(-c4ccccc4Cl)cc2=O)CCC3)CC1`: -2.35%; `CCNC(=S)N1CCC(c2nc3ccccc3s2)CC1`: -0.93%.
As to `O=C(NCc1cccnc1)c1cccc(S(=O)(=O)N2CCOCC2)c1`, the inhibition is 0.09%.
Next, `c1ccc2c(c1)CCc1c-2nc2ccccc2c1N1CCOCC1`: 4.28%; `COc1ccc2c(-c3ccccc3)cc(N3CCOCC3)nc2c1`: -14.6%; `Cc1cccn2cc(-c3ccc(S(=O)(=O)N4CCCCC4)cc3)nc12`: 0.16%.
Take `Oc1ccccc1-c1nc(N2CCCC2)c2ccccc2n1`: the inhibition was -6.53%.
Take `CC1CCN(c2nc(-c3ccccc3O)nc3ccccc23)CC1`: the inhibition is -2.32%.
Next, `c1ccc2c(N3CCCC3)nc(-c3ccncc3)nc2c1`: 6.26%; `c1ccc2c(c1)nc(N1CCCCC1)c1ccccc12`: 12.2%.
For the molecule `CC1CCN(c2ncnc3ccccc23)CC1`, the inhibition is -8.39%.
Next, `c1ccc2c(c1)nc(N1CCCCCC1)c1ccccc12`: 3.85%; `c1ccc2c(N3CCCCC3)nc(N3CCCC3)nc2c1`: -8.46%; `CN1CCN(c2nc(-c3ccncc3)nc3ccccc23)CC1`: 3.8%.
Next, `CC(C)(C)NS(=O)(=O)c1cc(C(=O)O)ccc1Cl`: -11.1%; `Cc1c(C#N)c(=O)c(-[n+]2ccccc2)c([S-])n1-c1ccc(Cl)cc1`: 3.17%.
In the case of `O=C(O)c1ccc(NC2=C(n3nnc4ccccc43)C(=O)c3ccccc3C2=O)cc1` it was -3.22%; in that of `Cc1cc([N+](=O)[O-])c(Cl)cc1NC(=O)C(C)C`, -3.38%; in that of `O=C(O)c1ccc2c(c1)-c1nc3ccccc3n1C2=O`, -6.82%.
For the molecule `COc1ccc(-c2ccc3ccccc3n2)cc1OC`, the inhibition was 12.8%.
Next, `Cc1ccc(C)c(NC(=S)N2CCN(Cc3ccccc3)CC2)c1`: -5.34%; `Cc1cc(C)cc(N(C(C)C(=O)N2CCCCC2)S(C)(=O)=O)c1` (stereo not given): 7.53%.
As for `O=C(COc1ncnc2ccccc12)N1CCN(c2ccccc2)CC1`, the inhibition was 5.1%.
Next, `NNC(=O)c1ccc2ccccc2n1`: 27%; `COC(=O)c1ccc2ccccc2n1`: -11.4%.
As for `CCOc1ccc(-n2cc(-c3ccccc3)c3c(=O)[nH]cnc32)cc1`, the inhibition is 64.1%.
Next, `COc1ccc(-n2cc(-c3ccccc3)c3c(N4CCN(CCO)CC4)ncnc32)cc1`: 0.66%; `O=P1(Oc2ccccc2)OCCCS1` (stereo not given): 12.1%; `COC(=O)CC(c1ccc(F)cc1)n1c(C)ccc1C` (stereo not given): -0.04%.
In the case of `c1ccc(CN2CCC(Nc3ncnc4sccc34)CC2)cc1` it was 7.78%; in that of `Oc1ccccc1-c1nc(NCc2ccco2)c2ccccc2n1`, -6.38%; in that of `Oc1ccccc1-c1nc(NCC2CCCO2)c2ccccc2n1` (stereo not given), 9.18%.
In the case of `c1cncc(-c2nc(NCc3ccco3)c3ccccc3n2)c1` it was -4.8%.
For `c1ccc(CN2CCC(Nc3nc(-c4cccnc4)nc4ccccc34)CC2)cc1`, the inhibition was 11.5%.
Consider `Cc1ccccc1Nc1nc(NCc2ccco2)c2ccccc2n1`, for which the inhibition was 1.73%.
In the case of `c1ccc(Nc2nc(NCC3CCCO3)c3ccccc3n2)cc1` (stereo not given) it was 2.76%.
In the case of `Fc1ccccc1-c1nc(NCc2ccco2)c2ccccc2n1` it was 0.67%; in that of `CCCn1c(CN2CCN(c3cccc(Cl)c3)CC2)nc2c1c(=O)n(C)c(=O)n2C`, 7.42%; in that of `Cc1cc(C)nc(-n2ncc3c2CC(c2ccc(F)cc2)CC3=O)n1` (stereo not given), -3.92%.
As for `CCCN1CCN(C(=O)Cn2c(=O)oc3cc(S(=O)(=O)NCc4ccccc4)ccc32)CC1`, the inhibition is 0.47%.
In the case of `O=C1CCC/C1=c1\s/c(=C\c2cccnc2)c(=O)n1-c1ccccc1`, the inhibition was -3.57%.
In the case of `CCCCCCCCC(=O)NNC(=O)c1c(O)c2ccccc2n(CCC)c1=O`, the inhibition was 1.3%.
In the case of `CCOC(=O)c1sc2nc(CC(=O)OC)nc(NCc3ccc(F)cc3)c2c1C` it was -2.66%.
Take `CC(NC(=O)c1cccc(N2CCCC2=O)c1)c1ccc2c(c1)OCCO2` (stereo not given): the inhibition was -0.45%.
Next, `COCC(N)(c1ccccc1)c1nc2ccccc2n1C` (stereo not given): -3.7%; `Cn1c(Cc2ccccc2)nnc1SCC(=O)N1CCCCC1`: -3.96%.
Regarding `CCOC(=O)c1sc2nc(C)c3c(c2c1N)CC(C)(C)OC3`, the inhibition was -1.95%.
Turning to `N#CCCN(C(=O)COC(=O)C1CCN(S(=O)(=O)c2cccs2)CC1)c1ccccc1`, the inhibition was 3.1%.
`CCOC(=O)C1C(=O)NC(c2ccccc2)=NC1c1ccc(O)c(OC)c1` (stereo not given): the inhibition was 2.45%.
Next, `CC(C)(C)C(=O)O/N=C(\N)Cc1ccc(-c2csnn2)cc1`: -5.08%.
Take `Clc1cccc(-c2nc(NCc3cccnc3)c3ccccc3n2)c1`: the inhibition is 74.3%.
On to `c1ccc(CNc2nc(-c3cccs3)nc3ccccc23)cc1`, for which the inhibition is 13.4%.
Turning to `c1ccc(-c2nc(NCc3cccnc3)c3ccccc3n2)cc1`, the inhibition is 7.56%.
Consider `c1csc(CNc2nc(-c3cccs3)nc3ccccc23)c1`, for which the inhibition was 9.19%.

Values taken from PubChem BioAssay AID1626 (SRMLSC, 2009).
